# Assay results taken from PubChem BioAssay (Tox21).
# A number with no mark means an inactive call. Records with an inconclusive call do not appear. Entries that show only a call come without a potency. The source made the active and inactive calls. Unless noted, the call rests on the fitted dose curve.
# How the values were obtained:
# [1] = Nuclear factor erythroid 2-related factor 2/antioxidant responsive element (Nrf2/ARE) small molecule agonists: qHTS cell viability counter screen in human keratinocytes (AID 1919968; active means well fitted curve in the direction sought with a large enough effect in the repeat runs; an effect the other way counts as inactive or inconclusive; further: nearly all actives have a fitted effect of over 55% in size; further: potency means the concentration at half of the fitted maximal effect); conditions: KeratinoSens HaCaT ARE cells viability, CellTiter-Fluor, 24 h; series mostly up to 92.4 µM
# In short: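 After a 5 h attachment period, ARE-reporter keratinocytes were dosed with compounds in DMSO and then cultured 23 h at 37 C. Cell viability came from CellTiter-Fluor signal read after a further 1 h.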
# [2] = Nuclear factor erythroid 2-related factor 2/antioxidant responsive element (Nrf2/ARE) small molecule agonists: luciferase reporter gene qHTS assay in human keratinocytes (AID 1919969); conditions: KeratinoSens HaCaT ARE-luciferase, luminescence, 24 h; series mostly up to 92.4 µM; further: nearly all actives have a fitted effect of over 35% in size
# [3] = target: Gonadotropin-releasing hormone receptor (Homo sapiens) (UniProt P30968); assay: Human gonadotropin-releasing hormone receptor (GnRHR) small molecule agonists, calcium flux assay in GnRHR-HEK293 cells (AID 1920063); conditions: calcium flux fluorescence, agonist mode; series mostly up to 57.6 µM; further: nearly all actives have a fitted effect of over 35% in size; further: potency means the concentration at half of the fitted maximal effect
# Chain of Gonadotropin-releasing hormone receptor (Homo sapiens) (P30968 whole entry, looked up): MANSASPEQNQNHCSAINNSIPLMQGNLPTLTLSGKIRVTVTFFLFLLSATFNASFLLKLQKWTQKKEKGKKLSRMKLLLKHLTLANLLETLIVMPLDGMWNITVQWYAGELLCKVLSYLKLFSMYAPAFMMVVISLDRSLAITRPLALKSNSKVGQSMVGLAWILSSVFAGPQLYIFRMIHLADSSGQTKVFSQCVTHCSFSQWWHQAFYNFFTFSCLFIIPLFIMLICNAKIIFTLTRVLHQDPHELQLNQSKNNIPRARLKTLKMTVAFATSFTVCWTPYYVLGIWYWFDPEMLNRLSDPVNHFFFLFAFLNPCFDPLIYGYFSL
# In short: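 We seeded human GnRHR-expressing HEK293 cells for 18 hours, loaded them with calcium dye for an hour at 37 C, added test compounds, and recorded fluorescence intensity kinetically for three minutes.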
# [4] = target: KiSS-1 receptor (Homo sapiens) (UniProt Q969F8); assay: Human kisspeptin (KISS1R) small molecule agonists, calcium flux assay in KISS1R-HEK293 cells (AID 1920064; active means well fitted curve in the direction sought with a large enough effect in the repeat runs; an effect the other way counts as inactive or inconclusive); conditions: KISS1R-HEK293, calcium flux fluorescence, agonist; series mostly up to 76.8 µM
# Chain of KiSS-1 receptor (Homo sapiens) (Q969F8 whole entry, looked up): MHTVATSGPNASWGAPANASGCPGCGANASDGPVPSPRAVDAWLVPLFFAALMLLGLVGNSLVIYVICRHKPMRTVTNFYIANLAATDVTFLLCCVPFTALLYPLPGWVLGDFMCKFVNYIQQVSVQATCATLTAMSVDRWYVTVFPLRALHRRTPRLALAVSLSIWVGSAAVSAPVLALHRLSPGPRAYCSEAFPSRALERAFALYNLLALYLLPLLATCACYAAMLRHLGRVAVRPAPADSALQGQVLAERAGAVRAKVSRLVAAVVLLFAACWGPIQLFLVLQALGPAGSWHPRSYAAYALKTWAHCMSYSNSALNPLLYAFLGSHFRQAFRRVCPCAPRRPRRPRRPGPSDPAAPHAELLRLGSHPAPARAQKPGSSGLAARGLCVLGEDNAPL
# In short: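 Kinetic calcium assay, 1 s sampling over 3 min at Ex/Em 480/540, in HEK293 cells engineered with human KISS1R; compounds delivered in DMSO after 1 h dye loading.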
# [5] = p53 small molecule agonists, cell-based qHTS assay with human liver microsomes: qHTS cell viability counter screen (AID 1963579); conditions: p53RE-bla HCT-116 viability, ATP luminescence, 16 h, HLM; series mostly up to 66 µM; further: nearly all actives have a fitted effect of over 45% in size
# In short: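 Viability of p53RE-bla cells is measured as CellTiter-Glo luminescence following a 16 h, 37 C incubation with compound, liver microsomes from human donors and NADPH.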
# [6] = p53 small molecule agonists, cell-based qHTS assay with rat liver microsomes: qHTS cell viability counter screen (AID 1963580); conditions: p53RE-bla HCT-116 + rat microsomes, ATP viability, 16 h; series mostly up to 66 µM; further: nearly all actives have a fitted effect of over 45% in size
# In short: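 p53RE-bla HCT-116 cells (4,000/well) rested 5 h at 37 C, then given Tox21 compounds in DMSO with rat liver microsomes (0.5 mg/mL final) plus NADPH (0.5 mg/mL final) for 16 h at 37 C. Viability read by CellTiter-Glo luminescence after 30 min at room temperature.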
# [7] = target: Muscarinic acetylcholine receptor M1 (Homo sapiens) (UniProt P11229); assay: Cholinergic receptor muscarinic 1 (CHRM1) small molecule antagonists, cell-based qHTS assay (AID 1963588); conditions: CHRM1-CHO antagonist mode, calcium flux fluorescence; series mostly up to 61.5 µM; further: nearly all actives have a fitted effect of over 40% in size
# Chain of Muscarinic acetylcholine receptor M1 (Homo sapiens) (P11229 whole entry, looked up): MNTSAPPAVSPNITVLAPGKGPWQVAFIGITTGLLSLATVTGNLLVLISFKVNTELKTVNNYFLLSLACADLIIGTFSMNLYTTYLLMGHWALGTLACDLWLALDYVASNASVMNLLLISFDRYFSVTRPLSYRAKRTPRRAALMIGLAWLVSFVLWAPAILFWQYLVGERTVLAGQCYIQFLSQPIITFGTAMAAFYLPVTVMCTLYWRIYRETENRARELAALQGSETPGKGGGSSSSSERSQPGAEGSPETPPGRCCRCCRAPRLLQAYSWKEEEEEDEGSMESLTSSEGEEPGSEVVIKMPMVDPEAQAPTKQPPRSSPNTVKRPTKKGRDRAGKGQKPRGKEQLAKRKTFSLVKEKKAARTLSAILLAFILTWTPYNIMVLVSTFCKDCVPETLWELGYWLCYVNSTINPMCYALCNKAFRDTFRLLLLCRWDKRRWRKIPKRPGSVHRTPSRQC
# In short: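 CHRM1-CHO calcium-flux assay, antagonist mode. Cells were seeded 18 h, dye-loaded 1 h at 37 C and given compound for 5 min at RT, then acetylcholine was added at 50nM. FDSS fluorescence was read 3 min; 15 concentrations, three runs.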
# [8] = target: Muscarinic acetylcholine receptor M1 (Homo sapiens) (UniProt P11229); assay: Cholinergic receptor muscarinic 1 (CHRM1) small molecule agonists, cell-based qHTS assay (AID 1963589); conditions: CHRM1-CHO cells, agonist mode, calcium flux fluorescence; series mostly up to 76.8 µM; further: nearly all actives have a fitted effect of over 35% in size
# In short: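 Measures agonist-induced intracellular calcium rise. Stable human CHRM1 CHO line, 1 h dye load at 37 C, compounds from DMSO, kinetic fluorescence read.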
# [9] = cAMP Responsive Elements (CRE) small molecule agonists, cell-based qHTS assay (AID 1963590); conditions: CRE-bla HEK293T, beta-lactamase FRET ratio, 3 h; series mostly up to 92.4 µM
# In short: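 A CRE-responsive beta-lactamase reporter in HEK 293T cells was used. Treatment ran 3 h at 37 C; detection used LiveBLAzer B/G FRET substrate for 2 h at room temperature.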
# [10] = target: Beta-2 adrenergic receptor (Homo sapiens) (UniProt P07550); assay: Adrenergic beta2 receptor (ADRB2) small molecule agonists, cell-based qHTS assay (AID 1963593); conditions: CHO-ADRB2 cells, cAMP HTRF, 30 min; series mostly up to 92.4 µM;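 further: CHO cells stably overexpressing human ADRB2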
# Chain of Beta-2 adrenergic receptor (Homo sapiens) (P07550 whole entry, looked up): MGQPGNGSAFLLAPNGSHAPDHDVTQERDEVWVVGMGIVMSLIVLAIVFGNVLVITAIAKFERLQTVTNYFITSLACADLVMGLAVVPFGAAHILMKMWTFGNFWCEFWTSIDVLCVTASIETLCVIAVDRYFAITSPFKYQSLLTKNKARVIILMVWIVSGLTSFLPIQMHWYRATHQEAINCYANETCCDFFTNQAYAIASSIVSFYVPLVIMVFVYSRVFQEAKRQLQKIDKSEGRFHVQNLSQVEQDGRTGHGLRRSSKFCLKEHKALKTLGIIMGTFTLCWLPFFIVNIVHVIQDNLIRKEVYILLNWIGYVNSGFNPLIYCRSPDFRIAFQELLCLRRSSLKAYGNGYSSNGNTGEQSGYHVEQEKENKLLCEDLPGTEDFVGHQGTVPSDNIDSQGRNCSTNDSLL
# In short: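 CHO cells stably over-expressing ADRB2 were plated overnight at 37C, then dosed with compounds plus a stimulation mix containing 100uM IBMX and 25uM Ro-20-1724 for 0.5hr at room temperature. cAMP was measured by HTRF competition, 1hr.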
# [11] = target: D(2) dopamine receptor (Homo sapiens) (UniProt P14416); assay: Dopamine D2 receptor (DRD2) small molecule antagonists, cell-based qHTS assay (AID 1963595; active means well fitted inhibition curve with a large enough effect in the signal ratio in the repeat runs, with a control signal flat; the % refers to the signal ratio); conditions: HEK293-DRD2 cAMP HTRF antagonist mode; series mostly up to 92.4 µM
# Chain of D(2) dopamine receptor (Homo sapiens) (P14416 whole entry, looked up): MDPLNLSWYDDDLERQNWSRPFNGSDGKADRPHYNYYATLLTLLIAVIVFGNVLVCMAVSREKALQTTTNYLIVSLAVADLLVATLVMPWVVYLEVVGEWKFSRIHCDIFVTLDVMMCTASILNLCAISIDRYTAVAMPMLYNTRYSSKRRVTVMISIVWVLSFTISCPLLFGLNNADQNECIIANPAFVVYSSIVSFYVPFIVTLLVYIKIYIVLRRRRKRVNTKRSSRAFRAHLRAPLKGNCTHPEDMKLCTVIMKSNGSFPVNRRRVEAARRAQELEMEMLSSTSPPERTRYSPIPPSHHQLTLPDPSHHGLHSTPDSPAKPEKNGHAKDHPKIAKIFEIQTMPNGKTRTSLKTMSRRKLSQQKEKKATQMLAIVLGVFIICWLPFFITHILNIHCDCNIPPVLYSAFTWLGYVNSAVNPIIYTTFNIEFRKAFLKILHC
# In short: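 DRD2-HEK293; 0.1 mM Ro20-1724; cpd 10 min RT; NKH477 200 nM + quinpirole 12 nM, 30 min RT; HTRF cAMP (cAMP-d2/anti-cAMP cryptate), 665/620 nm ratio after 1 h.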
# [12] = p53 small molecule agonists, cell-based qHTS assay: qHTS cell viability counter screen (AID 1963581); conditions: p53RE-bla HCT-116 viability, ATP luminescence, 16 h; series mostly up to 66 µM; further: nearly all actives have a fitted effect of over 45% in size
# In short: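 Following 5 h attachment, HCT-116 p53RE-bla cells took up compound for 16 h at 37 C; the reporter was read with B/G FRET substrate (2 h RT), and viability then via CellTiter-Glo ATP luminescence.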
# [13] = cAMP Responsive Elements (CRE) small molecule antagonists, cell-based qHTS assay (AID 1963591; active means well fitted inhibition curve with a large enough effect in the signal ratio in the repeat runs, not every such curve was filed as active; the % refers to the signal ratio; further: potency means the concentration at half of the fitted maximal effect); conditions: CRE-bla HEK293T, beta-lactamase FRET ratio; series mostly up to 92.4 µM
# In short: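 HEK293T cells carrying a CRE-driven beta-lactamase reporter receive compound and NKH477 (0.25 uM final) for 3 h. Fluorescence from LiveBLAzer B/G FRET substrate is read after 2 h at room temperature.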
# [14] = target: Beta-2 adrenergic receptor (Homo sapiens) (UniProt P07550); assay: Adrenergic beta2 receptor (ADRB2) small molecule antagonists, cell-based qHTS assay (AID 1963592); conditions: CHO-ADRB2 cells, isoproterenol-stimulated cAMP HTRF ratio, 0.5 h; series mostly up to 92.4 µM; further: nearly all actives have a fitted effect of over 50% in size
# In short: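 Cells (CHO, stable ADRB2 overexpression) incubated 18-20hr at 37C; compounds added from DMSO; agonist mix (1nM isoproterenol, 100uM IBMX, 25uM Ro-20-1724) added; 0.5hr RT; d2-cAMP and anti-cAMP-cryptate added; 1hr RT; 665/615 nm read.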
# [15] = target: D(2) dopamine receptor (Homo sapiens) (UniProt P14416); assay: Dopamine D2 receptor (DRD2) small molecule agonists, cell-based qHTS assay (AID 1963594); conditions: HEK293-DRD2 cAMP HTRF, agonist mode, 30 min; series mostly up to 92.4 µM; further: nearly all actives have a fitted effect of over 35% in size
# In short: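 HEK293 cells stably expressing DRD2 were cultured 24 h at 37 C, then given Ro20-1724 (0.1 mM final) and compounds for 10 min at room temperature. NKH477 (200nM) was then added for 30 min. cAMP was read by HTRF.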
# [16] = G protein-coupled receptor (GPCR) small molecule agonists, calcium flux assay: HEK293 wild type cell line counter screen (AID 1920065); conditions: HEK293 WT calcium flux, fluorescence, agonist mode; series mostly up to 57.6 µM
# In short: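 Calcium-sensitive dye, loaded 1 h at 37 C into cells cultured 18 h, reports compound-evoked calcium release as fluorescence (Ex/Em 480/540), measured over 3 min. Agonist mode; 15-point titrations, triplicate.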
# [17] = p53 small molecule agonists, cell-based qHTS assay with rat liver microsomes (AID 1963578); conditions: HCT-116 p53RE-bla, beta-lactamase ratio, 16 h; series mostly up to 66 µM
# In short: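 Quantitative HTS of the Tox21 10K library: p53RE-bla cells, rat liver microsomes plus NADPH at 0.5 mg/mL final each, 16 h at 37 C, beta-lactamase fluorescence detection.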
# [18] = target: 5-hydroxytryptamine receptor 2A (Homo sapiens) (UniProt P28223); assay: 5-hydroxytryptamine receptor 2A (HTR2A) small molecule antagonists, cell-based qHTS assay (AID 1963586); conditions: HTR2A-CHO cells, DOI-induced calcium flux, fluorescence; series mostly up to 61.5 µM; further: nearly all actives have a fitted effect of over 45% in size
# Chain of 5-hydroxytryptamine receptor 2A (Homo sapiens) (P28223 whole entry, looked up): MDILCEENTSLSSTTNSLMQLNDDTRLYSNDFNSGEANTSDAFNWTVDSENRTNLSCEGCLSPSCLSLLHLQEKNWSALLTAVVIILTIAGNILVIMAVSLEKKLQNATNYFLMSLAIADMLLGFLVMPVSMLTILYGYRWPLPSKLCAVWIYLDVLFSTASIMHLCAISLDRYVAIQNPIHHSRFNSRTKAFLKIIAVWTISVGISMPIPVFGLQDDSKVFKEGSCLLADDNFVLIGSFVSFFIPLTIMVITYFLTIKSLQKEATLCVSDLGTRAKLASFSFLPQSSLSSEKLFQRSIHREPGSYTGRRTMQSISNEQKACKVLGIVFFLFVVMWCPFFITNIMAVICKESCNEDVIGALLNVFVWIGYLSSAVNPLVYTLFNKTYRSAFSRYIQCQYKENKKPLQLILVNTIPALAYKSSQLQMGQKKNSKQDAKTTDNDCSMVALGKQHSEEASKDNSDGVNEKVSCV
# In short: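 Antagonist-mode intracellular calcium assay: DOI (4 nM) added after 5 min compound pre-incubation at room temperature to dye-loaded HTR2A-CHO cells. Fluorescence followed for 3 min, sampled every second.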
# [19] = target: 5-hydroxytryptamine receptor 2A (Homo sapiens) (UniProt P28223); assay: 5-hydroxytryptamine receptor 2A (HTR2A) small molecule agonists, cell-based qHTS assay (AID 1963587); conditions: HTR2A-CHO cells, calcium flux fluorescence, agonist mode; series mostly up to 76.8 µM; further: nearly all actives have a fitted effect of over 30% in size; further: potency means the concentration at half of the fitted maximal effect
# In short: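 HTR2A-CHO cells, plated 18 h at 37 C/5% CO2, dye-loaded 1 h at 37 C; compounds in DMSO added by pin tool (agonist mode). Intracellular calcium flux read as kinetic fluorescence on FDSS over 2 min at 1 s intervals.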
SMILES,Potency [1],Potency [2],Potency [3],Potency [4],Potency [5],Potency [6],Potency [7],Potency [8],Potency [9],Potency [10],Potency [11],Potency [12],Potency [13],Potency [14],Potency [15],Potency [16],Potency [17],Potency [18],Potency [19]
Fc1ccccc1,inactive,inactive,inactive,inactive,inactive,inactive,inactive,inactive,inactive,inactive,inactive,,,,,,,,
N#Cc1ccc(C(c2ccc(C#N)cc2)n2cncn2)cc1,inactive,inactive,inactive,inactive,inactive,inactive,,,,inactive,inactive,inactive,inactive,inactive,inactive,,,,
CCCCCCCCOC(=O)c1cc(O)c(O)c(O)c1,61.1 µM (active),inactive,34.7 µM (active),,inactive,inactive,inactive,,inactive,,,,30.6 µM (active),inactive,inactive,inactive,inactive,inactive,49 µM (active)
Cn1c(NCCN(CCO)CCCc2ccc([N+](=O)[O-])cc2)cc(=O)n(C)c1=O,inactive,inactive,inactive,inactive,inactive,inactive,inactive,inactive,inactive,inactive,inactive,inactive,inactive,inactive,inactive,,,,
CC(C)(C)C1CCCCC1=O (stereo not drawn),inactive,inactive,inactive,inactive,inactive,inactive,inactive,inactive,,,inactive,inactive,inactive,inactive,inactive,,,inactive,inactive
CC1CCC(=O)C1=O (stereo not drawn),inactive,inactive,inactive,inactive,inactive,inactive,inactive,inactive,inactive,,inactive,inactive,inactive,inactive,inactive,,,inactive,inactive
CC[N+](C)(CC)CCOC(=O)C1c2ccccc2Oc2ccccc21,inactive,inactive,inactive,inactive,inactive,inactive,,inactive,inactive,,inactive,inactive,inactive,inactive,inactive,,,inactive,inactive
